Experimental findings from ChEMBL document CHEMBL1201862, “PubChem BioAssay data set” (2004) are described below.

SMILES strings stand for the structures. Hit rate of the full screen: of about 390,000 compounds, about 910 (0.23%) were called active. About 5% were inconclusive and are not listed. The calls are words filed in the database; no cut-off is given here. This excerpt belongs to a sample that is enriched for actives.

The assay has as its target T1, Ubiquitin carboxyl-terminal hydrolase 1 (Homo sapiens) (UniProt O94782).
T1 sequence (whole entry): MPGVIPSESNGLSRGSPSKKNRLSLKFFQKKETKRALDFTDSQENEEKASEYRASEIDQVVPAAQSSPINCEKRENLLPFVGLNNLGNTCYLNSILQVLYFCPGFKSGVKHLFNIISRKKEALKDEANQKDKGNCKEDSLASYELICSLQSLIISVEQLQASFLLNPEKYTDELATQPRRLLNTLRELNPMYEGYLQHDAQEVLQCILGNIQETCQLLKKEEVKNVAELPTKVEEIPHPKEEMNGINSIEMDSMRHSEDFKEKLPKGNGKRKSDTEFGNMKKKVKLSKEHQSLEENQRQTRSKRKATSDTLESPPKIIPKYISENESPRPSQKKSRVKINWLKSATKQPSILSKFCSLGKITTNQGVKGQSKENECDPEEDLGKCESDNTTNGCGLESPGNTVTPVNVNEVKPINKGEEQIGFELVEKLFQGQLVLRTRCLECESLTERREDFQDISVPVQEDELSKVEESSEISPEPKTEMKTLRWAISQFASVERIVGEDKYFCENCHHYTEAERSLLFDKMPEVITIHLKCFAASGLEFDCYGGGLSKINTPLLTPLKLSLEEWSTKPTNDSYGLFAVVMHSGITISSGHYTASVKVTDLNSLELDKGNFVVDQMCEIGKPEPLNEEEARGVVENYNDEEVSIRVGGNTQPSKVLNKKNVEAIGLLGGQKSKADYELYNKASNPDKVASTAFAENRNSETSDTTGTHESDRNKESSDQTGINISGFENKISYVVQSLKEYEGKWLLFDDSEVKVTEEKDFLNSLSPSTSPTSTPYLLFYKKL
The experiment in a line: Inhibitors of USP1/UAF1: Primary Screen. It counts as functional.
Regarding `CCn1nc(-c2ccccc2)nc2c(=O)n(C)c(=O)nc1-2`, the Potency was 89.1 µM (active).
